Compound activity as filed in PubChem.
AMA1 RON2 block: inhibitors of Plasmodium falciparum AMA1-RON2 interaction | AlphaScreen AMA1-biotinylated RON2 peptide binding | Potency, µM (titrated, usually from 58.2 µM), most hits filed as inhibitors | 360,000 tested, 0.2% active; also: nearly all actives have a fitted effect of over 45% in size
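AMA1 (3D7) with his tag at 25 nM final met compounds first, then biotinylated RON2 peptide at 25 nM; detection used donor plus acceptor beads, 10 µg/mL apiece, read by AlphaScreen after 30 min at room temperature.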
Cycloheximide cs: affects cycloheximide protein synthesis inhibition readout, counter-screen; cell reporter, cycloheximide protein synthesis inhibition counterscreen; max response, %; 300,000 tested, 12% active; in the data active = max response mostly above about 13%, no sharp cut-off; inactive = mostly below about 14%; also: read at 38.3 µM for the half of the compounds with a filed dose
AmpC no deterg: inhibitors of E. coli AmpC beta-lactamase without detergent; Potency, µM (doses to about 57.1 µM), actives largely listed as inhibitors; 330,000 tested, 0.52% active; P00811; AmpC nitrocefin hydrolysis, absorbance 480 nm, 0.0001% Triton; also: nearly all actives have a fitted effect of over 20% in size
Target sequence (P00811 whole entry, looked up): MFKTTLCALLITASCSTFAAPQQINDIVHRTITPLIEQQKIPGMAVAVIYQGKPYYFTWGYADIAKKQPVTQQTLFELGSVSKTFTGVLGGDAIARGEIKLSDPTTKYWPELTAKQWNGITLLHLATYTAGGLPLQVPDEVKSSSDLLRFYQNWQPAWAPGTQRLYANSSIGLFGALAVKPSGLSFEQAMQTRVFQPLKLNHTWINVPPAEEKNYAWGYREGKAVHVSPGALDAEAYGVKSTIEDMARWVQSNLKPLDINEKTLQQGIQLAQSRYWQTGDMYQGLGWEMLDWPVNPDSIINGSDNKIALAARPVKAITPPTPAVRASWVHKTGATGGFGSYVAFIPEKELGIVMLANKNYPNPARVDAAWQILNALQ
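20 mM phosphate pH 7.0 + 0.01% (detergent screen) or 0.0001% Triton X-100; 5.3 nM AmpC reagent; cpd preinc 15 min RT; nitrocefin (800 uM stock) to start; A480 q20 s × 4 min; Activity was normalised to no-enzyme and no-compound control wells.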
Shiga toxin inh: Shiga toxin inhibition; inhibition, % at 38.7 µM; AID 2315; Vero cells, Shiga toxin protein synthesis inhibition reporter; 290,000 tested, 9.2% active; in the data active = inhibition mostly above about 28%, no sharp cut-off; inactive = mostly below about 43%
SARS PLP yeast: SARS-CoV PLP inhibition in yeast. S. cerevisiae expressing SARS-CoV PLpro, growth rescue. Potency, µM (doses to about 32.9 µM), usual class: activators. 330,000 tested, 0.19% active; calls by dose curve; also: nearly all actives have a fitted effect of over 55% in size
AmpC detergent: blocks E. coli AmpC beta-lactamase in detergent assay; AmpC hydrolysis of nitrocefin, absorbance 480 nm, 0.01% Triton; Potency, µM (doses to about 114 µM), hits mostly inhibitors; AID 485294; 370,000 tested, 0.041% active; also: nearly all actives have a fitted effect of over 25% in size
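20 mM phosphate pH 7.0 + 0.01% (detergent screen) or 0.0001% Triton X-100; 5.3 nM AmpC reagent; cpd preinc 15 min RT; nitrocefin (800 uM stock) to start; A480 q20 s × 4 min; Activity was normalised to no-enzyme and no-compound control wells.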
Numbers stand for hits; n = inactive; u = inconclusive; x = no result shown; [ ] = remark or other dose. Many of the other results were omitted from the sample, so hits are more common in it than they were. Unless noted, calls follow the shape of the dose curve; as a rule, active = well fitted curve in the direction sought with a large enough effect; inconclusive = small, poorly fitted or top-dose-only effect, or another doubt; inactive = no such curve, though single readings can be large; an effect the other way counts as inactive or inconclusive.

SMILES | AMA1 RON2 block | Cycloheximide cs | AmpC no deterg | Shiga toxin inh | SARS PLP yeast | AmpC detergent
COc1cccc(-c2cn3nc4c(nc3n2)CCCC4)c1 | n | 16 | n | n | n | n
Cn1c(=O)c2c(-c3ccc(C(C)(C)C)cc3)n(N3CCOCC3)cc2n(C)c1=O | n | n | n | n | n | 35µM
C[C@H]1c2cccc(O)c2C(O)=C2C(=O)C3(O)C(O)=C(C(N)=O)C(=O)[C@@H](N(C)C)[C@@H]3[C@@H](O)[C@@H]21 (stereo partly drawn) | u | x | n | x | x | u
c1ccc(-n2nnnc2-n2ccnc2)cc1 | n | n | n | n | n | n
CC(Cc1ccccc1)NC(=O)C(c1ccc(N)cc1)c1ccc(N)cc1 (stereo not drawn) | n | n | n | n | n | u
CC(C)CCOC(=O)/C(=C/c1ccco1)NC(=O)/C=C/c1ccccc1 | n | 20 | n | n | n | n
COc1ccc(C(=O)Nc2ccc(Cl)cc2C(=O)NCc2ccco2)cc1 | n | 14 | n | n | n | u
COc1ccc2nc(NCc3ccccc3)[nH]c2c1 | n | 24 | n | n | n | n
O=C(OCc1cnc(Cl)s1)c1cccc(Cl)c1Cl | n | 14 | n | n | n | u
Cc1ccc(C)c(N2CCN(CCCNC(=O)c3cnn(-c4cccc(Cl)c4)c3C3CCN(C(=O)OC(C)(C)C)CC3)CC2)c1 | x | x | x | x | x | n
CC1=C(C(=O)Nc2ccc(C)cc2C)C(c2sccc2C)n2ncnc2N1 (stereo not drawn) | x | x | x | x | x | n
O=C(CCc1c[nH]c2ccccc12)NCCc1ccc(Cl)cc1 | n | n | n | n | n | n
CCCCN1CN=C(Nc2nc3ccccc3o2)NC1 | n | 62 | n | 116 | n | n
CCOC(=O)C(/C=C(\C#N)C(=O)OCC)=C(/N)N1CCN(c2ccccc2)CC1 | n | n | n | n | n | n
CC(Cc1ccccc1)NC(=O)c1ccc([N+](=O)[O-])cc1 (stereo not drawn) | n[2.32 µM] | 30 | n | 61 | n | u
Cc1ccc(NC(=O)c2cc(C(=O)Nc3ccc(C)cc3)n(C)n2)cc1 | n | x | x | x | x | x
CCOC(=O)/C(C#N)=C\c1ccc(N2CCN(C)CC2)cc1 | n | 26 | n | n | n | n
CN1C/C(=C/c2ccsc2)C(=O)/C(=C/c2ccsc2)C1 | u | 63 | n | n | n | n
O=C(/C=C/c1ccccc1)N1CCN(c2ccccn2)CC1 | n | n | n | n | n | n
Cc1coc(C)c1C(=O)Nc1ccc2ccccc2c1 | n | 64 | n | 90 | n | n
COC(=O)/C(=C/Nc1ccccc1)[N+](=O)[O-] | n | n | n | n | n | n
CC(=O)c1ccc(S(=O)(=O)N2CCCc3ccccc32)cc1 | n | 11 | n | n | n | u
COc1cccc(-c2cc(C(F)(F)F)n3nc(N)nc3n2)c1 | n | n | n | n | n | n
CCC(=O)N/C(=N/c1nc(C)cc(C)n1)Nc1ccc(OC)cc1 | n | n | n | n | n | n
COCCN1CN=C(Nc2nc3ccccc3s2)NC1 | n | 21 | n | 31 | n | n
SMILES | AMA1 RON2 block | Cycloheximide cs | AmpC no deterg | Shiga toxin inh | SARS PLP yeast | AmpC detergent
O=S(=O)(c1ccc(F)cc1)N1CCCc2ccccc21 | x | 31 | n | x | n | u
COc1cccc(OC)c1C(=O)Nc1cccc(C(C)=O)c1 | n | n | n | n | n | n
O=C(CSc1nccn(-c2ccc(F)c(Cl)c2)c1=O)NC1CCCC1 | n | x | n | x | n | n
Cc1ccc(C(=O)NC(=S)NCc2ccco2)cc1 | n | 35 | n | n | n | n
CCOc1ccc2nc(NC(=O)CSC3=NCCS3)sc2c1 | n | n | n | n | n | u
CS(=O)(=O)c1ccccc1C(=O)Nc1ccc(-c2nc3ccccc3[nH]2)cc1 | n | 19 | n | 42 | n | n
Cc1cccc(CNC(=O)Cc2csc3ccccc23)c1 | x | 63 | x | 75 | x | n
COc1cccc(/C=C/C(=O)Nc2cccc(C(C)=O)c2)c1OC | n | 49 | n | 75 | n | u
Cc1cccc(NC(=O)c2cc(S(=O)(=O)N3CCc4ccccc43)cn2C)c1 | n | n | n | n | n | n
O=C1c2ccccc2C(=O)N1c1ncc(Cc2ccc(Cl)cc2)s1 | n[2.32 µM] | n | n | n | n | u
Cc1ccc(S(=O)(=O)Nc2cc(C(=O)NCCN(C)C)ccc2N2CCCC2)cc1 | n | n | n | n | n | n
CC12C(=O)N(NC(=O)c3ccncc3)C(=O)C1C1C=CC2C1 (stereo not drawn) | n | n | n | n | n | n
c1ccc(CN2CCc3nc4ccccc4cc3C2)cc1 | n | 26 | n | 59 | n | n
CCOc1ccccc1NC(=O)c1cc2c(=O)oc3ccccc3c2s1 | x | x | x | x | x | n
CC(C)Cc1nnc(NC(=O)CCC(=O)NC2CCCCC2)s1 | n | n | n | n | n | n
O=C(O)C1C2C=CC3(CN(CC(O)COc4ccccc4)C(=O)C13)O2 (stereo not drawn) | n | n | n | n | n | n
O=C(NC(=S)NCc1ccc(-c2nc3ccccc3s2)cc1)c1ccco1 | n | 30 | n | 64 | n | n
CC(C)C(NC(=O)c1ccco1)C(=O)OCC(=O)NCCc1ccccc1 (stereo not drawn) | n | x | n | x | n | n
COc1ccc(C(=O)N/N=C/c2ccccn2)cc1OC | n | n | n | n | n | n
Cc1cccc(NC(=O)c2ccc(N3C(=O)C4C5C=CC(C6CC56)C4C3=O)cc2)c1 (stereo not drawn) | n | n | n | n | n | n
CCOC(=O)c1cc2c(c(CCO)n1)[C@H](CCO)N(S(=O)(=O)C(C)(C)C)C2 | n | x | x | x | x | x
Cc1ccc(N2CC(C(=O)Nc3nnc(SCC(=O)Nc4cc(C)on4)s3)CC2=O)cc1 (stereo not drawn) | n | n | n | n | n | u
C=C1c2cccc(O)c2C(O)=C2C(=O)[C@]3(O)C(O)=C(C(N)=O)C(=O)[C@@H](N(C)C)[C@@H]3[C@@H](O)[C@H]12 | 3.2µM | n | n | n | n | u
COc1ccc2nc(NC(=O)CSC3=NCCS3)sc2c1 | n | 32 | n | n | n | n
Cc1ccc2nc(NC(=O)CSc3nncc(=O)n3N)sc2c1 | n | 34 | n | n | n | n
SMILES | AMA1 RON2 block | Cycloheximide cs | AmpC no deterg | Shiga toxin inh | SARS PLP yeast | AmpC detergent
Cc1cc(=O)[nH]c(NN=C2CCC(C(C)(C)C)CC2)n1 (stereo not drawn) | n | n | n | n | n | n
O=C(NC(=S)Nc1ccc(N2CCCCC2)cc1)c1ccco1 | n | 39 | n | 92 | n | u
CSc1ncccc1C(=O)OCC(=O)NC1CCCc2ccccc21 (stereo not drawn) | n | x | n | x | n | x
COc1cc(NC(=O)c2cc(-c3ccc(Cl)c(Cl)c3)on2)cc(OC)c1OC | x | x | x | x | x | n
COc1cc(NC(=S)NC(=O)c2ccc(F)cc2)ccc1NC(=O)c1ccco1 | n[11.6 µM] | n | n | n | n | n
COc1ccc(OC)c(C(=O)N/N=C/c2ccccn2)c1 | n | 30 | n | 76 | n | n
Cc1cc(/C=C2\NC(=O)N(Cc3ccc(Cl)cc3)C2=O)c(C)n1C | n | n | n | n | n | n
COc1ccc(NC(=O)CN(C)CC(=O)Nc2ccc(Cl)c(S(=O)(=O)N(C)C)c2)cc1 | n | n | n | n | n | n
CSc1cccc(NC(=O)c2cc(S(=O)(=O)N3CCc4ccccc43)cn2C)c1 | n | n | 10µM | n | n | n
Cc1oncc1C(=O)Nc1ccc2ccccc2c1 | n | 34 | n | 89 | n | n
